Of roughly 7,900 targets only a part is listed; those with a hit were picked by preference. About 0.6% of all pairs of compound and target were hits.
Columns and labels:
Assay in all cases: log2 fold change, soluble protein after heating vs DMSO (PISA); higher = thermal stabilisation; K562 cells, 10 uM, 30 min; active = over 0.2 and 3.5 SD of the protein, either way, in both replicates (recomputed)
[1] = compound: C1=CC=C(C=C1)[C@H](COC2=CC3=C(C=C2)NC(=O)N3)NC(=O)C4=CC=CN(C4=O)CC5=CC(=C(C=C5)F)F
Procedure, shortened: (§1)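 K562 cells at 2×10^6 cells/mL were treated for 30 min with 10 μM compound, and aliquots were heated for 3 min over 48°C-58°C before pooling. Extraction used PBS with 0.5% NP-40 at 4°C, and soluble protein was the supernatant after 21,000xg for 90 min, measured by TMTpro 16plex LC-MS/MS with channel sums equalised. Thermal stability values, relative to control samples and from duplicates, are log2 fold changes.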

[2] = compound: CC1=C(SC2=C1C(=N[C@H](C3=NN=C(N32)C)CC(=O)N)C4=CC=C(C=C4)Cl)C
Procedure, shortened: as §1

[3] = compound: CC1=C2C(=CC=C1)N=C(N(C2=O)C3=CC=CC=C3C)CN4C=NC5=C(N=CN=C54)N
Procedure, shortened: as §1

[4] = compound: Cc1sc2c(c1C)C(c1ccc(Cl)cc1)=N[C@@H](CC(=O)OC(C)(C)C)c1nnc(C)n1-2
Procedure, shortened: as §1

[5] = compound: c1ccc([C@@H]2C[C@H]2NC2CCNCC2)cc1
Procedure, shortened: as §1

Sequence of UniProt Q7Z4Q2 (Q7Z4Q2 whole entry, looked up): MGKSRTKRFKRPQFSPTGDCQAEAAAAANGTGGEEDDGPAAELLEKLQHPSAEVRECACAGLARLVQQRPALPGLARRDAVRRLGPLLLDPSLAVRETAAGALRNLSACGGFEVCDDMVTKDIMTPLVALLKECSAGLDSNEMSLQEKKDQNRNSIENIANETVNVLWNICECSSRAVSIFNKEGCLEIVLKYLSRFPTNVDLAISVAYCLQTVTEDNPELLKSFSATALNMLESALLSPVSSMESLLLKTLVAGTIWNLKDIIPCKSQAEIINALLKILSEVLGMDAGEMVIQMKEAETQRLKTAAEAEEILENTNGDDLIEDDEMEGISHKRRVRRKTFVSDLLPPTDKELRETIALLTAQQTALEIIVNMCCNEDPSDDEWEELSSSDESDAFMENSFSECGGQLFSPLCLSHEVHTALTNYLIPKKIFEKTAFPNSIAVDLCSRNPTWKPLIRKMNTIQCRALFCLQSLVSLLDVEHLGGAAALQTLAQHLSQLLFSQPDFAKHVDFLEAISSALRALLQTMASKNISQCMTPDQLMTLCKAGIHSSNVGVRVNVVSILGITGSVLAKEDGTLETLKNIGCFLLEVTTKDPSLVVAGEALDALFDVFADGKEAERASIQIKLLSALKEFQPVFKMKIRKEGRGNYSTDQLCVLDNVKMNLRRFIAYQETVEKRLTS
Sequence of UniProt Q6P3S6 (Q6P3S6 whole entry, looked up): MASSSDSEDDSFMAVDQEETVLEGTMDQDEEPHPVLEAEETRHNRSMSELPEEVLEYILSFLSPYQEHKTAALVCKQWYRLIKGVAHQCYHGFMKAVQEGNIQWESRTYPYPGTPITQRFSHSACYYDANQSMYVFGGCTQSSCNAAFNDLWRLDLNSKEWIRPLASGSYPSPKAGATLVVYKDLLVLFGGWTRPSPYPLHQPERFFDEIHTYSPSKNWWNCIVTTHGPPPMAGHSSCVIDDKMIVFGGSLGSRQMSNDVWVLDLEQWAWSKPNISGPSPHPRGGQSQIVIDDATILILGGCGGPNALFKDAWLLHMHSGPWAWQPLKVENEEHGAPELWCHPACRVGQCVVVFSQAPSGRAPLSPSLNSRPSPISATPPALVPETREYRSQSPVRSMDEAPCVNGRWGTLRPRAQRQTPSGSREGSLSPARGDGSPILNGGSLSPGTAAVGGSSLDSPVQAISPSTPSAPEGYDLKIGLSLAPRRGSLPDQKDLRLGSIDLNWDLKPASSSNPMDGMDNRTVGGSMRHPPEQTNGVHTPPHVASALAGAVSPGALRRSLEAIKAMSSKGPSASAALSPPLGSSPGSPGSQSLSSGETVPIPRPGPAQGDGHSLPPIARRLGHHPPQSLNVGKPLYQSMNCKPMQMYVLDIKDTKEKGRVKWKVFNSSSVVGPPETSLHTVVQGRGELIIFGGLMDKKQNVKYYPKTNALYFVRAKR
Sequence of UniProt Q9H6D7 (Q9H6D7 whole entry, looked up): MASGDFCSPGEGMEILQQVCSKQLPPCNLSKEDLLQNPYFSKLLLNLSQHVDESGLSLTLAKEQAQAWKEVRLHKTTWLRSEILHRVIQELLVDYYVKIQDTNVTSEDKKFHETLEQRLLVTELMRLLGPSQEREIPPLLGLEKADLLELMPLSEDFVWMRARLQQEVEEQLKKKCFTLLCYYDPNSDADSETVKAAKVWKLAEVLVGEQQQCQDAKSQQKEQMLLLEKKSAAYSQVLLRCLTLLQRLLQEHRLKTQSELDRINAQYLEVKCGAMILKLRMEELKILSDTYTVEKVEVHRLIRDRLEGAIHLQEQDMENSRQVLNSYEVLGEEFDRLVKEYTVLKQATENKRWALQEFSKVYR
Sequence of UniProt P37268 (P37268 whole entry, looked up): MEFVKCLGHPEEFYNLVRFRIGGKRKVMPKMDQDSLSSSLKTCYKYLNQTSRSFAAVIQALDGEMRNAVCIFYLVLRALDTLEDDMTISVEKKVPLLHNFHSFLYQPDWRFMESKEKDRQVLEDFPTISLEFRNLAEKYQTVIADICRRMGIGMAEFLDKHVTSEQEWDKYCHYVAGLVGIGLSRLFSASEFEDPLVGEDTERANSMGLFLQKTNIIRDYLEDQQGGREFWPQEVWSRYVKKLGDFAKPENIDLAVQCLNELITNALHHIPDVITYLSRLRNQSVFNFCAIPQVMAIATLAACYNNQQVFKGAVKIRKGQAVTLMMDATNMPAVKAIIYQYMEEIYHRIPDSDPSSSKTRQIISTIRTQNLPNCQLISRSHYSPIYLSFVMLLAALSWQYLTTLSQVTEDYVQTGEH
Sequence of UniProt P09211 (P09211 whole entry, looked up): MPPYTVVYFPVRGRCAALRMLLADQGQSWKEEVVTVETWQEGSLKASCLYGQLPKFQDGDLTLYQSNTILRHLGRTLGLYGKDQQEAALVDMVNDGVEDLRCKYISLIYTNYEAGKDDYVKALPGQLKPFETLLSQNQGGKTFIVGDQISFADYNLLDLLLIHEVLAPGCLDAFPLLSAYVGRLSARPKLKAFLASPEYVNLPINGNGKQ
Sequence of UniProt P36969 (P36969 whole entry, looked up): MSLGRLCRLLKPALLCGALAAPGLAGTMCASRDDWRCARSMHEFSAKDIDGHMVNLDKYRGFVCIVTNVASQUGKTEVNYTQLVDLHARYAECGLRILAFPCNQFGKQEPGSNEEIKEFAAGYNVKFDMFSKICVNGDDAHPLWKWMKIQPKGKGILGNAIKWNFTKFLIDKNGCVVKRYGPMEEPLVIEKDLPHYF
Sequence of UniProt Q9BUP3 (Q9BUP3 whole entry, looked up): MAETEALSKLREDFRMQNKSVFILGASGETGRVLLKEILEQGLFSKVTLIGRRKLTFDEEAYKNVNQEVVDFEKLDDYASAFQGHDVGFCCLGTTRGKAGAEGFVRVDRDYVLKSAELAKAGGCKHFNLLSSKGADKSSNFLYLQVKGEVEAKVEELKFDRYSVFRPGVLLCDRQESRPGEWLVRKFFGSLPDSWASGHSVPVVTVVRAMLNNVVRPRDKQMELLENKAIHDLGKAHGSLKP

Row | Target | log2 fold change [1] | log2 fold change [2] | log2 fold change [3] | log2 fold change [4] | log2 fold change [5]
1 | FBXO42 (UniProt Q6P3S6) | -0.022 (inactive) | 0.017 (inactive) | 0.094 (inactive) | 0.141 (inactive) | 0.077 (inactive)
2 | GPX4 (UniProt P36969) | 0.029 (inactive) | 0.001 (inactive) | 0.017 (inactive) | -0.064 (inactive) | 0.028 (inactive)
3 | HEATR3 (UniProt Q7Z4Q2) | -0.073 (inactive) | -0.014 (inactive) | 0.026 (inactive) | 0.004 (inactive) | -0.04 (inactive)
4 | HAUS4 (UniProt Q9H6D7) | 0.094 (inactive) | -0.066 (inactive) | 0.077 (inactive) | -0.021 (inactive) | -0.002 (inactive)
5 | GOPC (UniProt Q9HD26) | -0.315 (inactive) | -0.016 (inactive) | 0.018 (inactive) | 0.169 (inactive) | -0.054 (inactive)
6 | HTATIP2 isoform 3 (UniProt Q9BUP3) | 0.063 (inactive) | 0.031 (inactive) | 0.059 (inactive) | 0.028 (inactive) | -0.03 (inactive)
7 | FDFT1 (UniProt P37268) | -0.064 (inactive) | 0.319 (active) | 0.089 (inactive) | 0.109 (inactive) | -0.021 (inactive)
8 | GSTP1 (UniProt P09211) | -0.013 (inactive) | 0.039 (inactive) | 0.005 (inactive) | -0.013 (inactive) | -0.016 (inactive)
